Screening results (PubChem)
Sampled rows, rich in hits. Any-hit rate of the full collection: about 2.6%.
GLP1R cytotox – cytotoxicity in counter-screen for GLP-1R inverse agonists | Potency, µM (titrated, usually from 38.3 µM), inactives show at the top dose activity change, negative = inhibition, hits mostly inhibitors | HEK293 cAMP-luciferase reporter cells, luminescence, 24 h | actives 0.13% (n = 410,000) | AID 624418;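 note: loss of luciferase light is scored as toxicity; % is set by controls: 0 for no effect and ±100 for the full control effect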
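Compound-treated cells are incubated 24 hr at 37 deg C under 5% CO2 after a 12 hour attachment period, then luciferase detection reagent is added and luminescence is measured following 12 min at room temperature; lowered signal indicates toxicity.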
GLP-1R agonist – agonists of human GLP-1 receptor. HEK293 GLP-1R CRE-luciferase, luminescence, 4-6 h; cells express a hypersensitive GLP-1R form. P43220. Potency, µM (doses to about 45.6 µM), inactives show at the top dose activation, most hits filed as activators. actives 0.007% (n = 380,000); note: % of control where 0% means no effect
Target sequence (P43220 whole entry, looked up): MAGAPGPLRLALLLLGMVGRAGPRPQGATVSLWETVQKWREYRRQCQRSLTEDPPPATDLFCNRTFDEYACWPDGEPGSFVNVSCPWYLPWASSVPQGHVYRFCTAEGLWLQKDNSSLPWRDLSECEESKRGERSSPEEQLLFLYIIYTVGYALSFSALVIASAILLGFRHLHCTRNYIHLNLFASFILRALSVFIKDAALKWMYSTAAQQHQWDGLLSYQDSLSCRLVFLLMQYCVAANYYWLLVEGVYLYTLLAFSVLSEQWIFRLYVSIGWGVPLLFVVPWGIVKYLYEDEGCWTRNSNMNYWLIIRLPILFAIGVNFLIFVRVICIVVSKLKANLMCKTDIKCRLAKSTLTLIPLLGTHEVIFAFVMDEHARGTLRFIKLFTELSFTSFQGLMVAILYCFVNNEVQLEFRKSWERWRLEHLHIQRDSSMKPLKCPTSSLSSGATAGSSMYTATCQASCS
BRCA1 expr act – increases BRCA1 expression | Potency, µM (highest dose often 46.1 µM), for the others: at the highest dose activation, usual class: activators | actives 1.1% (n = 380,000) | MCF7-BRCA1-FFLuc reporter, luminescence, 48 h; response scale: scaled: vehicle 0%, 10 µM genistein 100%; note: nearly all actives have a fitted effect of over 80% in size
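Luminescence from a BRCA1-driven firefly luciferase in MCF7 cells was read after 48 h compound exposure at 37 C. Data normalized against DMSO and a 10microM genistein activation control, then curve-fitted across the titration.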
GLP1R inv ag – acts as inverse agonist at human GLP-1 receptor; Potency, µM (series often up to 38.3 µM), without a hit: at the highest dose activity change, negative = inhibition, most hits filed as inhibitors; HEK293 GLP-1R CRE-luciferase, luminescence, 24 h; GLP-1R form is constitutively active; actives 1.6% (n = 410,000); P43220; note: % is set by controls: 0 for no effect and ±100 for the full control effect; nearly all actives have a fitted effect of over 55% in size
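Seeding at 200 cells/uL, 12 h culture, 24 hr compound treatment, then luciferase reagent and a luminescence read; cells are HEK293 stably expressing a constitutively active GLP-1R plus cAMP-responsive luciferase.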
Active calls of the source: *. Calls come from the whole dose curve; as a rule, active = well fitted curve in the direction sought with a large enough effect; inconclusive = small, poorly fitted or top-dose-only effect, or another doubt; inactive = no such curve, though single readings can be large; an effect the other way counts as inactive or inconclusive. Potency is the fitted concentration of half-maximal effect.

What do the screens show for `COCCCNC(=S)N1CCN(C(c2ccccc2)c2ccccc2)CC1`?
GLP1R cytotox: 12.9%; GLP-1R agonist: 3.8%; BRCA1 expr act: -46.8%; GLP1R inv ag: 10µM*

Results for COc1ccc(S(=O)(=O)N2CCCCCC2)cc1C(=O)NCc1ccc(C)cc1 ?
GLP1R cytotox: -5.8%; GLP-1R agonist: -4.1%; BRCA1 expr act: -10.8%; GLP1R inv ag: 10µM*

Results for O=C(NCc1ccco1)Nc1ccc(Br)cc1Cl ?
GLP1R cytotox: -10.3%; GLP-1R agonist: -6.6%; BRCA1 expr act: 12.6µM*; GLP1R inv ag: 0.0%

How did CN(C(=O)CSc1nc2ccccc2n1CC(=O)N(C)c1ccc(F)cc1)c1ccccc1 do in these assays?
GLP1R cytotox: -17.4%; BRCA1 expr act: 0.0%; GLP1R inv ag: inconclusive

How did O=C(CSc1ccc(Cl)cc1)N1CCN(c2c(Cl)cccc2[N+](=O)[O-])CC1 do in these assays?
GLP1R cytotox: -13.1%; GLP-1R agonist: 0.9%; BRCA1 expr act: 29.3%; GLP1R inv ag: 2.82µM*

Results for OCC1(Cc2ccccc2F)CCCN(CC2CCCCC2)C1 (stereo not drawn) ?
GLP1R cytotox: -16.8%; GLP-1R agonist: 23.8%; BRCA1 expr act: -0.6%; GLP1R inv ag: inconclusive

How did Cc1ccc(O)c(-c2cc(-c3ccccc3C)[nH]n2)c1 do in these assays?
GLP1R cytotox: inconclusive; GLP-1R agonist: 0.4%; BRCA1 expr act: -67.8%; GLP1R inv ag: 5.62µM*

Results for Cc1ccnc(NC(=O)c2ccc(Cl)c(S(=O)(=O)N3CCCC3)c2)c1 ?
GLP1R cytotox: -8.7%; GLP-1R agonist: 18.2%; BRCA1 expr act: 7.08µM*; GLP1R inv ag: -4.7%

How did C/C(=N\NC(=O)c1cc2c(s1)CCC(C)C2)c1ccc[nH]1 (stereo not drawn) do in these assays?
GLP1R cytotox: 12.8%; GLP-1R agonist: 21.6%; BRCA1 expr act: 5.01µM*; GLP1R inv ag: -2.1%

How did COc1cc2nc(N3CCOCC3)nc(NC3CCN(C)CC3)c2cc1OC do in these assays?
BRCA1 expr act: 4.8%

What do the screens show for `O=C(NCc1ccc(F)cc1)c1cccc(N2CCCS2(=O)=O)c1`?
GLP1R cytotox: 4.5%; GLP1R inv ag: 3.9%

Results for O=C(NCCc1c[nH]c2ccccc12)c1cc(Cl)c2c(c1)OCO2 ?
GLP1R cytotox: -11.0%; GLP-1R agonist: 24.9%; BRCA1 expr act: 3.55µM*; GLP1R inv ag: inconclusive

Results for Cc1ccn2cc(-c3cnoc3C)nc2c1 ?
GLP1R cytotox: 3.6%; GLP-1R agonist: -6.2%; BRCA1 expr act: 10µM*; GLP1R inv ag: 47.0%

How did CN(C)S(=O)(=O)N1CCC(Oc2cccc(C(=O)NCCC3=CCCCC3)c2)CC1 do in these assays?
GLP1R cytotox: -25.0%; GLP-1R agonist: -14.0%; BRCA1 expr act: -52.1%; GLP1R inv ag: 10µM*

What do the screens show for `O=C(Nc1cccnc1)c1ccc(COc2cc(Cl)ccc2Cl)o1`?
GLP1R cytotox: 6.0%; GLP-1R agonist: 7.5%; BRCA1 expr act: 48.7%; GLP1R inv ag: -11.9%

How did CC1CN(Cc2ccccc2)C(=O)N(c2ccccc2)C1=O (stereo not drawn) do in these assays?
GLP1R cytotox: -9.9%; GLP-1R agonist: -2.7%; BRCA1 expr act: -12.9%; GLP1R inv ag: 2.4%

What do the screens show for `CCN1CCN(Cc2ccc(NC(=O)c3cc(NC(=O)C(=O)c4c[nH]c5ccccc45)cc(OC)c3)cc2C(F)(F)F)CC1`?
GLP1R cytotox: inconclusive; GLP-1R agonist: -15.0%; BRCA1 expr act: -66.2%; GLP1R inv ag: 10µM*

What do the screens show for `COc1ccc(-c2cc(-c3ccc(C)cc3)n[nH]2)c(O)c1`?
GLP1R cytotox: -18.9%; GLP-1R agonist: 11.2%; BRCA1 expr act: inconclusive; GLP1R inv ag: inconclusive

How did Cc1ccc(N=C2NC(=O)CC(C(=O)Nc3cc(C(F)(F)F)ccc3Cl)S2)cc1 (stereo not drawn) do in these assays?
GLP1R cytotox: -2.5%; GLP-1R agonist: -1.3%; BRCA1 expr act: -9.5%; GLP1R inv ag: -13.0%

What do the screens show for `Cc1cc(Oc2ccccc2)nc(C#N)n1`?
BRCA1 expr act: 19.5%

What do the screens show for `O=C(CN1C(=O)NC(c2ccccc2)(c2ccccc2)C1=O)NCc1ccccc1`?
GLP1R cytotox: -9.2%; GLP-1R agonist: -4.3%; BRCA1 expr act: 3.8%; GLP1R inv ag: inconclusive

How did Cc1cccc(C)c1N(CCCc1cccnc1)C(=O)[C@@H](C)N do in these assays?
GLP-1R agonist: 2.7%

What do the screens show for `Cc1cc(OC(C)C(=O)N(Cc2ccco2)Cc2ccco2)cc(C)c1Cl` (stereo not drawn)?
GLP1R cytotox: 0.6%; GLP1R inv ag: 10µM*

How did COc1ccc(C(=O)CC(=O)c2ccccc2O)cc1OC do in these assays?
GLP1R cytotox: 177.5%; GLP-1R agonist: 28.8%; BRCA1 expr act: 12.6µM*; GLP1R inv ag: 27.1%

How did O=C(O)Cc1cccc(-c2cc(CCCCCCc3ccc(O[C@H]4O[C@H](CO)[C@@H](O)[C@H](O)[C@@H]4O)c(-c4cccc(CC(=O)O)c4)c3)ccc2O[C@H]2O[C@H](CO)[C@@H](O)[C@H](O)[C@@H]2O)c1 do in these assays?
GLP-1R agonist: -0.4%

Results for CCCc1nc2ccccc2c(=O)n1/N=C/c1ccccc1O ?
GLP1R cytotox: -3.8%; GLP-1R agonist: 8.1%; BRCA1 expr act: -94.8%; GLP1R inv ag: 4.47µM*

How did COc1ccccc1C(=O)NNC(=O)c1cccc(F)c1 do in these assays?
GLP1R cytotox: 0.9%; GLP-1R agonist: -2.4%; BRCA1 expr act: -23.7%; GLP1R inv ag: 8.91µM*

Results for N=c1c2c(ncn1Cc1ccco1)Oc1cc(O)ccc1C2c1ccccc1 (stereo not drawn) ?
GLP1R cytotox: 2.1%; GLP-1R agonist: 6.8%; BRCA1 expr act: -4.6%; GLP1R inv ag: 39.0%

Results for CCOc1ccc(C(=O)C2CCN(C(=O)c3ccc([N+](=O)[O-])cc3)CC2)cc1 ?
GLP1R cytotox: -5.4%; GLP-1R agonist: -0.8%; BRCA1 expr act: -28.2%; GLP1R inv ag: inconclusive

Results for O=C(Nc1cc(Br)ccc1O)c1cc(-c2ccc3c(c2)OCO3)on1 ?
GLP1R cytotox: 0.0%; GLP-1R agonist: 5.0%; BRCA1 expr act: 1.41µM*; GLP1R inv ag: 25.6%

How did CCCOc1ccc2cc(-c3ccccn3)c(=O)oc2c1 do in these assays?
GLP1R cytotox: 41.3%; GLP-1R agonist: -2.8%; BRCA1 expr act: -74.7%; GLP1R inv ag: 2.82µM*

What do the screens show for `COc1ccc([C@H]2C[C@@H](n3cc(COC(=O)c4ccccc4)nn3)[C@H](O)CN2Cc2cccs2)cc1`?
GLP1R cytotox: -9.6%; GLP-1R agonist: 1.8%; BRCA1 expr act: -0.1%; GLP1R inv ag: 5.7%

How did N#CC(C(=O)Nc1ccccc1)=C1Nc2ccccc2N1 do in these assays?
GLP1R cytotox: -3.1%; GLP-1R agonist: -0.4%; BRCA1 expr act: 2.5%; GLP1R inv ag: -17.9%

Results for O=C(O)c1ccc(-c2ccccn2)s1 ?
GLP1R cytotox: 4.5%; GLP-1R agonist: -1.1%; BRCA1 expr act: 10µM*; GLP1R inv ag: 78.1%

How did O=[N+]([O-])c1cccc(C=NN2CCCCCC2)c1 do in these assays?
GLP1R cytotox: -6.4%; GLP-1R agonist: 13.6%; BRCA1 expr act: 12.6µM*; GLP1R inv ag: -7.2%
